# Bioassay records deposited in PubChem BioAssay by several laboratories.
# An excerpt weighted towards active compounds, which were near 5.2% of everything screened.
# Vif imaging: blocks HIV Vif function; HEK293T cells, Vif self-association by quenched fluorescence, imaging, 24 h; inhibition, % at 7.49 µM; 0.35% of 340,000 active; AID 602346; in the data active = inhibition above about 50%, passing the limit was not always enough
# esBAF inh: inhibitors of esBAF chromatin remodeling in mouse ES cells | reporter increase, % at 12.5 µM | AID 602393 | 2% of 350,000 active | Bmi1-luciferase knock-in reporter, 24 h; 100% = twice the neutral-well signal; in the data active = activation above about 40%;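 also: 0% = median of the plate's neutral control wells and 100% = double that signal; a rise in the Bmi1 reporter signal indicates esBAF inhibition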
# SMARCA2 activ: increases SMARCA2 function in MMTV reporter cells. MG213 cells, MMTV-luciferase reporter, dexamethasone, overnight. activation, % at 9.1 µM. 1% of 370,000 active; in the data active = activation above about 7.8%;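 also: 0% = vehicle wells and 100% = reference activator wells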
# NadD block: blocks S. aureus nicotinate mononucleotide adenylyltransferase. purified NadD enzyme, colorimetric absorbance read-out. inhibition, % at 20 µM. 0.78% of 360,000 active. AID 602399; in the data active = inhibition above about 26%
# SKN-1 block: C. elegans SKN-1 inhibition | AID 624304 | inhibition, % at 21.8 µM | 0.49% of 360,000 active | C. elegans VP596 Pgst-4::GFP/RFP ratio, acrylamide-induced, 24 h;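 active = interference check ratio from 0.5 to 1.5 plus GFP to RFP signal ratio inhibition reaching or exceeding a fixed threshold, cut at about 30% in these data, passing the limit was not always enough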
# GRIN3A LBD mod: NR3A (human) ligand-binding domain modulation. NR3A LBD differential scanning fluorimetry, Tm shift; 0% = protein alone, 100% = glycine-bound protein. AID 1259313. 2.5% of 340,000 active. Tm shift relative to glycine control, % at 25 µM;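 active = melting temperature shift of at least 10% of the positive control shift, at one fixed dose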
# Numbers without * were called inactive; · = no result given; + = active, no number.
SMILES,Vif imaging,esBAF inh,SMARCA2 activ,NadD block,SKN-1 block,GRIN3A LBD mod
CC(/C=N/NC(=O)c1ccc(Br)cc1)=C\c1ccccc1,-4,7,6,1,11,23*
O=c1c(-c2ccc(F)cc2)coc2c3c(ccc12)OCCO3,3,52*,5,0,7,1
O=C(CCC1CCCC1)Nc1ccc(Br)cn1,·,55*,2,2,-12,-1
Cn1cnc(S(=O)(=O)N2CCCCN3[C@@H](CO)[C@@H](c4ccc(-c5ccccc5F)cc4)[C@@H]3C2)c1,·,2,·,·,·,·
CN1C(=O)c2cc(NS(=O)(=O)c3ccccc3F)ccc2OC[C@@H]2O[C@H](CC(=O)NC3Cc4ccccc4C3)CC[C@H]21,·,10,·,·,·,·
COc1ccc(/C=N/NC(=O)c2[nH]c3ccc(Br)cc3c2-c2ccccc2)cc1,0,·,4,27,6,18*
CO[C@H]1CN(C)C(=O)c2cc(NC(=O)c3cc(C)on3)ccc2OC[C@H](C)NC[C@H]1C,·,-3,·,·,·,·
CCCCNc1nc2c(S(=O)(=O)c3ccccc3)nnn2c2ccccc12,-4,-1,2,2,-2,15*
S=C(c1ccc(-c2cccc(Cl)c2)o1)N1CCCCC1,-4,·,3,11,9,0
O=C(N/N=C/c1ccc[nH]1)c1ccccc1OCc1ccc(F)cc1,1,-3,-1,-3,8,10
COC(=O)c1ccc(COC(=O)CNC(=O)c2ccc(OC)cc2)cc1,-2,68*,1,-6,-5,-1
O=C(Nc1ccc(Cl)cc1Cl)C1=Cc2ccccc2OC1,4,2,5,-6,37*,2
O=C(NCCc1ccccc1)c1cccc(NC(=O)C2CCCCC2)c1,·,23,1,0,17,0
OCC1COC(c2ccccc2)=N1 (stereo not given),·,·,2,·,·,·
O=C(Cc1sc(-c2ccccc2)nc1-c1ccccc1)Nc1ccc(Cl)cc1,-2,8,0,13,-9,24*
O=S(=O)(NCC[C@H]1CC[C@@H](NS(=O)(=O)c2ccccc2Cl)[C@@H](CO)O1)c1ccc(F)cc1,·,4,·,·,·,·
Cc1c(N2C(=O)/C(=C\c3ccc(N(C)C)cc3)N(C)C2=S)c(=O)n(-c2ccccc2)n1C,42,-7,-2,2,64*,-1
O=C(CCN1C(=O)/C(=C/c2cccs2)SC1=S)Nc1cccc(C(=O)O)c1,9,-10,-4,6,16,-10
CC(C)c1ccc(NC(=O)CN2C(=O)NC(Cc3c[nH]c4ccccc34)C2=O)cc1 (stereo not given),8,1,-1,3,2,13*
C[C@@H]1CN([C@H](C)CO)C(=O)c2cc(NC(=O)CCC(F)(F)F)ccc2O[C@@H](C)CCCCO[C@@H]1CN(C)CC1CCCCC1,·,-1,·,·,·,·
CCCC#Cc1cnc2c(c1)C(=O)N([C@@H](C)CO)C[C@@H](C)[C@H](CN(C)C(=O)c1cccnc1)O2,·,9,·,·,·,·
O=C(O)CN1C(=O)/C(=C2\SC(=S)N(C(Cc3ccccc3)C(=O)O)C2=O)c2ccccc21 (stereo not given),0,-2,-2,4,21,1
CC1(C)C=Cc2c(ccc3c2OC[C@H](c2ccc(O)cc2O)C3)O1,8,-33,5,-9,8,19*
COc1ccc(C(=O)/C=C/c2ccc(OC)c(CN3CCOCC3)c2)cc1,1,·,-1,-6,61*,-10
O=C(O)c1sccc1Oc1ccc(NS(=O)(=O)c2ccc(Cl)cc2)cc1,14,·,1,-6,7,0
SMILES,Vif imaging,esBAF inh,SMARCA2 activ,NadD block,SKN-1 block,GRIN3A LBD mod
Cc1noc(C)c1NC(=O)Nc1ccc2c(c1)C(=O)N([C@H](C)CO)C[C@H](C)[C@@H](CN(C)C(=O)Nc1cccc3ccccc13)O2,·,-3,·,·,·,·
CC(=O)N(C)c1ccc(NCc2cc(=O)oc3cc(C)c(O)cc23)cc1,6,80*,-2,-8,29,8
O=C(Nc1ccc(Cl)cc1)C(c1ccccc1)N(CCO)CCO (stereo not given),11,33,1,4,37*,2
CN1C=CC=C/C1=C1/N=C(c2ccccc2)OC1=O,5,-2,7,2,-9,1
COc1cc(/C=C2/C(=O)ON=C2c2ccccc2)ccc1O,-4,·,0,4,9,11*
COCc1cccc(-c2csc(C(O)c3cccc(OC)c3)n2)c1 (stereo not given),-2,11,-1,-1,4,·
O=C1N/C(=N/Nc2ccccc2)S/C1=C\c1ccccc1,5,13,-2,13,-30,10*
